# Measurements from article PMC4336329 (PLoS ONE, 2015).
# The campaign covered roughly 310,000 compounds. About 14,000 (4.5%) showed an effect of 50% or more. The effect is printed as a negative number. Only a selection was taken, and strong results are over-represented in it overall.
# Biological target: human ether-à-go-go-related gene (hERG) potassium channel (human, UniProt Q12809)
# Test: primary screen, population patch clamp on CHO cells stably expressing hERG; higher = less effect of the substance
# 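Also: peak tail current of the secondary pulse compared with the same well before compound.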
# Chain of human ether-à-go-go-related gene (hERG) potassium channel (Q12809 whole entry, looked up): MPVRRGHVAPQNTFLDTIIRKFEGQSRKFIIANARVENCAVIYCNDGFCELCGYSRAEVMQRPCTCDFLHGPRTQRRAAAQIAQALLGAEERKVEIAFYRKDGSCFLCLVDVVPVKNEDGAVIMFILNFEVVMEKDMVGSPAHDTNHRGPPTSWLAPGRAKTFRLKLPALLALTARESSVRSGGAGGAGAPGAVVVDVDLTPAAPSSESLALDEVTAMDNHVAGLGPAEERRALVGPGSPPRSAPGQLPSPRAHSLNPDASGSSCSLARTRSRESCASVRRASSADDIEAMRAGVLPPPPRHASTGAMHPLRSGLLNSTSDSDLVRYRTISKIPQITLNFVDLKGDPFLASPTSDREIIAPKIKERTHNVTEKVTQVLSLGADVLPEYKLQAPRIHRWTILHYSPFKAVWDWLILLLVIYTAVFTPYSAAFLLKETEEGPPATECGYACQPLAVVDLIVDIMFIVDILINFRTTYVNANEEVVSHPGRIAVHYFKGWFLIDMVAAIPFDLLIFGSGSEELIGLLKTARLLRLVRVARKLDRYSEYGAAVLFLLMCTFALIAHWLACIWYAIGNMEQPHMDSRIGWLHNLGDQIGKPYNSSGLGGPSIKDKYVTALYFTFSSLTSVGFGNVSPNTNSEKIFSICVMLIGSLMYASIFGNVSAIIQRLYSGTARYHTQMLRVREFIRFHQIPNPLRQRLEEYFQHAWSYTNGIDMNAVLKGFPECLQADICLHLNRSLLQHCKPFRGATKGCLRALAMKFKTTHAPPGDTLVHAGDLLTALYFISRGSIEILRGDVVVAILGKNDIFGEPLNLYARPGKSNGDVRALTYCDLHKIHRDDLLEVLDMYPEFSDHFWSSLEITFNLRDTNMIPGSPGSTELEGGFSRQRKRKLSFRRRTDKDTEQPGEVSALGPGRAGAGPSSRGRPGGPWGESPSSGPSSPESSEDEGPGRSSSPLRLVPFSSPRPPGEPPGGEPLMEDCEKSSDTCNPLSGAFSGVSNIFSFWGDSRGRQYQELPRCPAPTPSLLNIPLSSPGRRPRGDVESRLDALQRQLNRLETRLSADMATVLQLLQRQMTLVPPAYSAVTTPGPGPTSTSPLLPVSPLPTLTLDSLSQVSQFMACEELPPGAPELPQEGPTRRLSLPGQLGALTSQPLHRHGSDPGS
row,Compound,"hERG current change (%, negative = inhibition) at 10uM"
1,Cc1cc2c(c(=O)n1Cc1ccccn1)C(c1ccc3c(c1)OCO3)C(C#N)=C(N)O2 (centres unmarked),-0.622%
2,CN1CCN(c2ccc(Cl)cc2NC(=O)c2ccc(=O)n(C)n2)CC1,-58.3%
3,CN1CCN(C(=O)CNC(=O)Cc2ccc(Cl)cc2)CC1,5.31%
4,COc1ccc(-c2nc3ccccn3c2NCc2ccc3c(c2)OCO3)cc1,-82.4%
5,O=C(NCCCCc1ccccc1)C12CN(Cc3ccccc3)CC1C(c1ccc([N+](=O)[O-])cc1)=NO2 (centres unmarked),5.9%
6,CCCCCOC(=O)C1=C(C)Nc2nnnn2C1c1ccc(OC)c(OC)c1OC (centres unmarked),-41.4%
7,COc1ccc(NC(=S)N(CCCN2CCOCC2)C(C)c2cc3cccc(OC)c3o2)cc1 (centres unmarked),-35.5%
8,CCOC(=O)N1CCC(n2c(SCC(=O)NCCc3ccc(S(N)(=O)=O)cc3)nc3ccccc3c2=O)CC1,21%
9,O=C(c1ccco1)N1CCN(C(=O)c2cc(-c3ccncc3)nc3ccc(Br)cc23)CC1,-72.7%
10,CCN(CCCNC(=O)Cn1ncc2c([nH]c3ccccc32)c1=O)Cc1ccccc1,-67%
11,O=c1cc(-c2cc3ccccc3o2)c2cc(O)ccc2o1,13.3%
12,CC(C)n1c(Nc2ccccc2)nc2ccccc21,-1.84%
13,CCOc1ccc(S(=O)(=O)N2CCOCC2)cc1NC(=O)CN1C(=O)NC2(CCCCC2)C1=O,-17.9%
14,CC(C)(C)c1ccc(C(=O)Oc2ccc3c(c2)OCC3=O)cc1,2.55%
15,CN1C(=O)CSC1=NCC12CC3CC(CC(C3)C1)C2,-19.6%
16,COC(=O)Cc1ccc(NC(=S)NCc2ccccc2)cc1,0.941%
17,COc1ccc(CCNC(=O)CNCC2CCCO2)cc1OC.O=C(O)C(=O)O (centres unmarked),14.1%
18,CCN(CC)Cc1c(C(=O)N/N=C/c2ccncc2)nnn1-c1nonc1N,-55.9%
19,CCOC(=O)c1ccc(-c2c(-c3ccccc3OC)sc3cc4c(cc23)OCO4)cc1F,12.5%
20,NC(=O)C1CCN(c2ccc(C(F)(F)F)cc2[N+](=O)[O-])CC1,-20.1%
21,Cc1cccc(OCC(O)CN2CCN(CCN3C(=O)c4cccc5cccc(c45)C3=O)CC2)c1C (centres unmarked),-35.7%
22,CC(C)CNC(=O)C1CCN(c2ccc(S(=O)(=O)N3CCOCC3)cc2[N+](=O)[O-])CC1,-38.8%

row,Compound,"hERG current change (%, negative = inhibition) at 10uM"
1,CC1CCCN(CCCNC(=O)c2ccc(CS(=O)(=O)c3c(Cl)cccc3Cl)o2)C1 (centres unmarked),-44.8%
2,COc1ccc(C(=O)C2CCCN(C(=O)c3ccc(F)cc3)C2)cc1OC (centres unmarked),-3.95%
3,O=S(=O)(c1cccs1)N1CCN(Cc2nc3ccccc3s2)CC1,-27.8%
4,CC(O)CNc1nc2ccccc2n1-c1ncnc2sc3c(c12)CCC3 (centres unmarked),-55.5%
5,Cc1ccccc1N1CCN(C2CCCN(C(=O)c3snnc3C)C2)CC1 (centres unmarked),5.72%
6,O=C(NC(=S)Nc1ccc(CN2CCCCC2)cc1)c1cccc(OCc2ccccc2)c1,-5.83%
7,NC(=S)N/N=C1\c2ccccc2-c2c(C(=O)O)cccc21,12.7%
8,CSc1nc(SCC(=O)NCc2ccco2)c2c3c(sc2n1)CN(C)CC3,-0.986%
9,CCNc1nc(NC(C)C)nc(N2CC(=O)N(CC(=O)OCC)C2=N)n1,-13.9%
10,CN(C)/C=N/C(=S)Nc1cc(Cl)cc(Cl)c1,27.2%
11,Cc1cccc(Cn2c(N(C)Cc3ccccc3)nc3c2c(=O)[nH]c(=O)n3C)c1,-9.99%
12,O=C(c1[nH]ncc1-c1cccc(Br)c1)C1CO1 (centres unmarked),3.39%
13,Cc1ccc(Cn2nnnc2CN2CCC(NC(=O)c3ccc(Br)cc3)CC2)cc1,-44.7%
14,CCN(CC)S(=O)(=O)c1ccc(OC)c(NC(=O)CSc2cc(Cl)ccc2Cl)c1,-2.76%
15,C=CCN(CC=C)Cc1c(O)ccc2c1oc(=O)c1ccccc12,-71.6%
16,CC(C)CCN1CCN(Cc2ccon2)CC1CCO (centres unmarked),4.53%
17,COc1ccccc1OCC(O)CO (centres unmarked),12.4%
18,O=C(Nc1ccc(S(=O)(=O)N2CCCC2)cc1)c1ccc(Br)o1,14.8%
19,CN(C)CCCN(C(=O)c1ccc2c(c1)OCCO2)c1nc2cc3c(cc2s1)OCO3.Cl,-56%
20,COC(=O)c1sc(N)c(C(=O)OC)c1CSc1nnnn1C,-12.2%
21,O=C(NCCc1ccc(C(F)(F)F)cc1)C1CCC(=O)N(CCCN2CCCC2=O)C1 (centres unmarked),13.1%
22,[N-]=[N+]=NCCN1CCN(CCc2ccccc2)CCC1=O,9.16%
